Data on 31 compounds can be found in PubChem BioAssay (Tox21).

Each structure is given as a SMILES string. Results filed as inconclusive are left out. A call without a number means that no potency is given here. The source made the active and inactive calls. Unless noted, calls follow the shape of the full dose curve.

Chain of Vitamin D3 receptor (Homo sapiens) (P11473 whole entry, looked up): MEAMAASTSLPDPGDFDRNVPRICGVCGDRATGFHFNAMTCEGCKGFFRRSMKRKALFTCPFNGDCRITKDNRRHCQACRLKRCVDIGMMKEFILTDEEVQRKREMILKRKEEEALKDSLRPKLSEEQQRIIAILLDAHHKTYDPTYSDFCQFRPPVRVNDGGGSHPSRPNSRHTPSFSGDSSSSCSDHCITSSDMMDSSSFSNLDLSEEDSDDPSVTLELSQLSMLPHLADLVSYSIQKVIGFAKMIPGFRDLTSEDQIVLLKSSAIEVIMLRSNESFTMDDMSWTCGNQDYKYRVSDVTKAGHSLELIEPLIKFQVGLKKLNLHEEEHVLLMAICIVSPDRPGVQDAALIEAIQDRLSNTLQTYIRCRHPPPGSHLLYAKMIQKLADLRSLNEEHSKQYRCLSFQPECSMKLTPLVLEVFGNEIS

The first assay has as its target Vitamin D3 receptor (Homo sapiens) (UniProt P11473). Kind of assay: qHTS assay to identify small molecule agonists of the vitamin D receptor (VDR) signaling pathway (AID 743222). The note with it: HEK293T VDR-UAS-bla, beta-lactamase FRET ratio, 16 h; series mostly up to 63.5 µM. A digest of the protocol: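 Agonist activity measured in VDR-bla reporter cells. Exposure 16 h, 37C, 5% CO2; detection by B/G FRET substrate, 2 h RT.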
(qHTS replaces the single test concentration by a dilution series.)
As to `Cc1cn([C@H]2C[C@H](F)[C@@H](CO)O2)c(=O)[nH]c1=O`, the outcome was inactive.

In the case of `COc1cc(NC(C)CCCN)c2ncccc2c1` (centres undefined), the result was inactive.

Regarding `COc1cc(S(=O)(=O)Nc2ccccc2)c(OC)cc1N`, the outcome was inactive.

Regarding `COc1ccc(/C=C/C(=O)c2ccc(OC)cc2OC)cc1`, the result was inactive.

Consider `NC(=O)CCCCC(N)=O`, for which the result was inactive.

As to `CCNc1nc(N)nc(Cl)n1`, the outcome was inactive.

For `CN(C)CC/C=C1\c2ccccc2Sc2ccc(Cl)cc21`, the result was inactive.

As to `CCN(CC)CC(=O)Nc1c(C)cccc1C(=O)OC`, the result was inactive.

`Cc1cccc2sc(N)nc12`: the result was inactive.

As for `CC(O)Cn1cnc2c1c(=O)n(C)c(=O)n2C` (centres undefined), the result was inactive.

Regarding `O=C(O)CN1C(=O)c2cccc3cccc(c23)C1=O`, the result was inactive.

Consider `O=C1NC(=O)c2cccc3cccc1c23`, for which the outcome was inactive.

Regarding `FC(F)(F)C(F)(F)C(F)(F)C(F)(F)CCI`, the result was inactive.

As to `CCN(Cc1cccc(S(=O)(=O)O)c1)c1ccc(C(=C2C=CC(=[N+](CC)Cc3cccc(S(=O)(=O)O)c3)C=C2)c2ccccc2S(=O)(=O)[O-])cc1`, the result was inactive.

For `COc1ccc2nc(S(=O)Cc3ncc(C)c(OC)c3C)[nH]c2c1` (centres undefined), the result was inactive.

As to `COC(=O)CC(C(C)=O)C(=O)OC` (centres undefined), the result was inactive.

Consider `CC1CCC(C(C)CS)CC1S` (centres undefined), for which the result was inactive.

Take `CCCCCCCC(=O)OCCCCCC`: the outcome was inactive.

In the case of `CC(C)CC(O)CC(C)C`, the outcome was inactive.

Turning to `COc1ccc(C)cc1`, the outcome was inactive.

Take `O=C(O)c1cc(Cl)cc(Cl)c1O`: the outcome was inactive.

As for `CC(C)C(=O)OCCOc1ccccc1`, the outcome was inactive.

With `COC(=O)c1sccc1S(N)(=O)=O`, the result was inactive.

For the compound `CNC1CCCN(c2c(F)cc3c(=O)c(C(=O)O)cn(C4CC4)c3c2OC)C1` (centres undefined), the result was inactive.

In the case of `O=C(c1ccccc1)c1ccc(O)cc1`, the outcome was inactive.

Take `CCN(Cc1cccc(S(=O)(=O)O)c1)c1ccc(C(=C2C=CC(=[N+](CC)Cc3cccc(S(=O)(=O)O)c3)C=C2)c2ccc(O)cc2S(=O)(=O)[O-])cc1`: the result was inactive.

With `Nc1ccc(N=Nc2ccc(N)cc2)cc1`, the result was inactive.

The target is the same in a further assay. The assay is described as follows: qHTS assay to identify small molecule antagonists of the vitamin D receptor (VDR) signaling pathway (AID 743223; active = well fitted inhibition curve with a large enough effect in the signal ratio in the repeat runs, not every such curve was filed as active; the % refers to the signal ratio). The note with it: VDR-UAS-bla HEK293T, beta-lactamase FRET ratio, 16 h; series mostly up to 61 µM. A digest of the protocol: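 Antagonist mode uses 1alpha,25-dihydroxyvitamin D3 at 3 nM final as stimulus. VDR-bla cells receive compounds in DMSO, incubate 16 h at 37C, then a beta-lactamase FRET substrate for 2 h at room temperature before fluorescence measurement.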
With `Cc1cn([C@H]2C[C@H](F)[C@@H](CO)O2)c(=O)[nH]c1=O`, the outcome was inactive.

For `COc1cc(NC(C)CCCN)c2ncccc2c1` (centres undefined), the result was inactive.

Take `NC(=O)CCCCC(N)=O`: the outcome was inactive.

Consider `CN(C)CC/C=C1\c2ccccc2Sc2ccc(Cl)cc21`, for which the result was inactive.

As for `CCN(CC)CC(=O)Nc1c(C)cccc1C(=O)OC`, the outcome was inactive.

In the case of `Cc1cccc2sc(N)nc12`, the outcome was inactive.

As for `CC(O)Cn1cnc2c1c(=O)n(C)c(=O)n2C` (centres undefined), the result was inactive.

For `O=C(O)CN1C(=O)c2cccc3cccc(c23)C1=O`, the result was inactive.

For `O=C1NC(=O)c2cccc3cccc1c23`, the outcome was inactive.

As for `CCCc1nc2c(C)cc(-c3nc4ccccc4n3C)cc2n1Cc1ccc(-c2ccccc2C(=O)O)cc1`, the result was inactive.

Take `FC(F)(F)C(F)(F)C(F)(F)C(F)(F)CCI`: the outcome was inactive.

For the compound `CCN(Cc1cccc(S(=O)(=O)O)c1)c1ccc(C(=C2C=CC(=[N+](CC)Cc3cccc(S(=O)(=O)O)c3)C=C2)c2ccccc2S(=O)(=O)[O-])cc1`, the outcome was inactive.

Turning to `COc1ccc2nc(S(=O)Cc3ncc(C)c(OC)c3C)[nH]c2c1` (centres undefined), the outcome was inactive.

Consider `CCCCCCCC(=O)OCCCCCC`, for which the outcome was inactive.

`CC(C)CC(O)CC(C)C`: the result was inactive.

Turning to `O=C(O)c1cc(Cl)cc(Cl)c1O`, the result was inactive.

Consider `CC(C)C(=O)OCCOc1ccccc1`, for which the outcome was inactive.

Consider `COC(=O)c1sccc1S(N)(=O)=O`, for which the outcome was inactive.

Regarding `CNC1CCCN(c2c(F)cc3c(=O)c(C(=O)O)cn(C4CC4)c3c2OC)C1` (centres undefined), the result was inactive.

As to `O=C(c1ccccc1)c1ccc(O)cc1`, the result was inactive.

As to `CCN(Cc1cccc(S(=O)(=O)O)c1)c1ccc(C(=C2C=CC(=[N+](CC)Cc3cccc(S(=O)(=O)O)c3)C=C2)c2ccc(O)cc2S(=O)(=O)[O-])cc1`, the outcome was inactive.

Turning to `Nc1ccc(N=Nc2ccc(N)cc2)cc1`, the outcome was inactive.

Tested on in a further assay: not listed separately
Kind of assay: qHTS assay to identify small molecule agonists of the vitamin D receptor (VDR) signaling pathway - cell viability counter screen (AID 743224; active = well fitted cell-killing curve with a large enough effect in the repeat runs; also: nearly all actives have a fitted effect of over 50% in size). The note with it: VDR-bla HEK293T viability, CellTiter-Glo luminescence, 16 h; series mostly up to 62.6 µM. The method in brief:
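VDR-bla cell line, quantitative HTS format; 16 h compound incubation (37C, 5% CO2); ATP-based CellTiter-Glo luminescence measured in the reporter assay wells.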
Consider `Cc1cn([C@H]2C[C@H](F)[C@@H](CO)O2)c(=O)[nH]c1=O`, for which the Potency result is “inactive”.

For the compound `COc1cc(NC(C)CCCN)c2ncccc2c1` (centres undefined), the Potency result is “inactive”.

Turning to `COc1cc(S(=O)(=O)Nc2ccccc2)c(OC)cc1N`, the Potency entry is “inactive”.

`COc1ccc(/C=C/C(=O)c2ccc(OC)cc2OC)cc1`: the Potency result is “inactive”.

As to `NC(=O)CCCCC(N)=O`, the Potency result is “inactive”.

Consider `CCNc1nc(N)nc(Cl)n1`, for which the Potency result is “inactive”.

Take `CCN(CC)CC(=O)Nc1c(C)cccc1C(=O)OC`: the Potency entry is “inactive”.

With `Cc1cccc2sc(N)nc12`, the Potency entry was “inactive”.

With `CC(O)Cn1cnc2c1c(=O)n(C)c(=O)n2C` (centres undefined), the Potency result is “inactive”.

As to `O=C(O)CN1C(=O)c2cccc3cccc(c23)C1=O`, the Potency result was “inactive”.

Turning to `CCCc1nc2c(C)cc(-c3nc4ccccc4n3C)cc2n1Cc1ccc(-c2ccccc2C(=O)O)cc1`, the Potency result is “inactive”.

For the compound `FC(F)(F)C(F)(F)C(F)(F)C(F)(F)CCI`, the Potency entry was “inactive”.

Take `COc1ccc2nc(S(=O)Cc3ncc(C)c(OC)c3C)[nH]c2c1` (centres undefined): the Potency entry was “inactive”.

Take `COC(=O)CC(C(C)=O)C(=O)OC` (centres undefined): the Potency result was “inactive”.

Consider `CC(C)CC(O)CC(C)C`, for which the Potency entry was “inactive”.

Consider `COc1ccc(C)cc1`, for which the Potency result was “inactive”.

As for `COc1ccc(-n2nc(C(F)F)cc2-c2ccc(S(C)=O)cc2)cc1` (centres undefined), the Potency entry is “inactive”.

For the compound `O=C(O)c1cc(Cl)cc(Cl)c1O`, the Potency result is “inactive”.

Regarding `CC(C)C(=O)OCCOc1ccccc1`, the Potency entry is “inactive”.

On to `COC(=O)c1sccc1S(N)(=O)=O`, for which the Potency entry is “inactive”.

Consider `CNC1CCCN(c2c(F)cc3c(=O)c(C(=O)O)cn(C4CC4)c3c2OC)C1` (centres undefined), for which the Potency entry is “inactive”.

As for `c1ccc(CCCc2ccncc2)cc1`, the Potency result is “inactive”.

Turning to `Nc1ccc(NC(=O)c2ccc(N)cc2)cc1`, the Potency result is “inactive”.

With `O=C(c1ccccc1)c1ccc(O)cc1`, the Potency entry was “inactive”.

`Nc1ccc(N=Nc2ccc(N)cc2)cc1`: the Potency result is “inactive”.
